Over roughly 33,000 sequences, “E-score (-0.5 to 0.5)” has its median near -0.035; the highest 2% begin near 0.35. For the sample, the highest values were picked, then their nearest neighbours and some sequences at random.
Target: T1, Pdr3 (UniProt P33200)
T1 sequence: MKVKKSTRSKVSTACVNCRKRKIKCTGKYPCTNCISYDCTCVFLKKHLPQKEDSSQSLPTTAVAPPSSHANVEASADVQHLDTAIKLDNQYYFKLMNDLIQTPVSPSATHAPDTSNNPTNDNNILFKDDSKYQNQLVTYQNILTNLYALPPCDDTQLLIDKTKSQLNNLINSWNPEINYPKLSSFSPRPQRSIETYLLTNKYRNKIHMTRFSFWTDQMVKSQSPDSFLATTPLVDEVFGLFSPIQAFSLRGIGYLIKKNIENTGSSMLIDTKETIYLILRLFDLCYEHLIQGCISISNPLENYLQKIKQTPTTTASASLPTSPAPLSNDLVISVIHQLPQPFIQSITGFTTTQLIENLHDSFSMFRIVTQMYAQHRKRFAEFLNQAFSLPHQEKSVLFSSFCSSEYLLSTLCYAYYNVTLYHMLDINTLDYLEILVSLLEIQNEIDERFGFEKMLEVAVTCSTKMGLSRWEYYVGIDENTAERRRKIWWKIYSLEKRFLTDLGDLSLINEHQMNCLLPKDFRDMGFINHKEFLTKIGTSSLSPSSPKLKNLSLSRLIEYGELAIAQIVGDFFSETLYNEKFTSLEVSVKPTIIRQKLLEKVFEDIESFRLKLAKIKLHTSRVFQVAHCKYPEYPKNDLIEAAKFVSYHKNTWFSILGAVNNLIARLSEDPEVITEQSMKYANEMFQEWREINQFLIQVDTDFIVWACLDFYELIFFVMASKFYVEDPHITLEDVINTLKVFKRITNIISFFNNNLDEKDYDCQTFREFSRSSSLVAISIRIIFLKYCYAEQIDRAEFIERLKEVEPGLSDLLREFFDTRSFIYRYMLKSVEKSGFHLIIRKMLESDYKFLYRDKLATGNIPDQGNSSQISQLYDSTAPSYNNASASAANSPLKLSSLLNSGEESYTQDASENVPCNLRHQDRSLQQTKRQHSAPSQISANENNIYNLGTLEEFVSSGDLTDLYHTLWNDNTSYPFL
Test: PBM E-score (8-mer binding enrichment) (E-score (-0.5 to 0.5)); higher = stronger / more preferred TF binding
Details: protein concentration: 200 nM; construct: GST-full length
Outline: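 Detection of bound protein used fluorescent anti-GST, with scans normalised by masliner. The proteins were GST-tagged yeast transcription factors applied at about 100-200 nM to universal all-10-mer Agilent arrays made double-stranded by primer extension. Each ungapped eight-base word, pooled with its reverse complement, was scored with an E-score from the Universal PBM Analysis Suite.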

Sequence	PBM E-score
GTCCGGGA	0.353
CACGGAAC	0.483
CGGATCAG	0.334
CGGCTAAA	0.183
CTCGGAGC	0.276
CTTCATCC	-0.00929
CCACAGCG	-0.0122
GTCGGAGA	0.173
GATTCCAC	0.19
ATTCCGGG	0.458
CAGGCGGG	0.0666
CACGGATC	0.395
AGAGGAAA	0.0754
ATTACACA	-0.0105
GGCCCGGA	0.336
GGCCGGAA	0.431
CCTATGGA	-0.127
AAGATTGG	0.014
GGCGGAAA	0.361
ATTTCCCG	0.369
GGGAACCA	-0.0124
TATCGGAA	0.419

Sequence	PBM E-score
ATGTCGAC	0.0706
AGAAGGTA	-0.0743
TATTCCCA	0.0626
CCCATCCC	0.133
AAGTTCCC	0.14
CGTGCGCA	-0.111
TAAGCCCA	-0.113
CGCCGACG	0.0962
ACCGGCGG	0.256
CTCCGTGC	0.263
ATGCGGTC	0.21
GAGGAAAC	0.053
ACTATCAC	-0.18
CGATCGGA	0.196
CCGGAGAC	0.37
CGACCGGA	0.358
CCCTGCTA	-0.0619
ACCGGGAT	0.357
GTCTAGGA	-0.256
ATAACGGA	0.386
AATCCGCA	0.246
GCGTACGA	-0.0757

Sequence	PBM E-score
CGGTACCA	0.0596
CAGCGGAA	0.429
ACGCCCGG	0.311
ATGGATCA	-0.0186
GCGCACGA	0.0416
AAGGTCAC	-0.213
GATTCCAA	-0.0548
CGGCCGGC	0.371
AGACTCGG	-0.099
CAGATCCG	0.314
ATTTCCCC	0.0635
TGTCGGAA	0.383
GACGTCTC	-0.145
CAGGTAAA	-0.0305
ATAAGCAA	-0.128
CCGGACTC	0.363
TGGCGGAA	0.359
GCGGCGGA	0.404
CCGGACAA	0.329
ACGCGGAT	0.244
CCAGCAAC	-0.00856
AAGGTTGC	-0.0716

Sequence	PBM E-score
CCACTGCA	-0.0534
GCCGGCAA	0.37
GTGCCGTA	0.0678
CGGATCAC	0.391
ATCGGGGG	0.0408
AGGCAGGA	-0.149
ATATACCC	0.102
ACCGTTGG	0.0171
AACGGGAG	0.179
AGCCCGGC	0.264
ATAGACCC	0.154
GGGGTCCA	-0.138
AGGTCTAA	-0.0213
GTCTCGGA	0.306
CCCAGAGA	-0.223
GACGGAGA	0.322
AGCTAGTC	-0.0629
TCGGTAGA	-0.027
ATCCGGCC	0.403
CAGGCCAC	0.00119

From the supplement of paper PMC3334620
